A short description of this assay: M. tuberculosis growth inhibition, HTS (AID 1259417).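 Note: bacteria grown with compound for 5 days at 37 °C.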 The note with it: stronger effect = higher value, concentration not given here.
The mark [1] stands for this setting: M. tuberculosis DsRed fluorescence growth inhibition.
Setting [2] is: M. tuberculosis growth inhibition.

In all, about 1,100 compounds went through this assay and about 760 (69%) were called active. The rule behind the calls is not given here. So high a share suggests a set chosen from earlier hits. The list shows a part of the results.

By inhibition is commonly meant the change of the read-out against control, counted positive when it falls. `O=C(COc1cccc2ccccc12)c1ccc(Cl)cc1`: the inhibition under setting [1] was 17% (active) and the inhibition under setting [2] was 36.9%.

As for `Cc1cccc(C)c1OCc1nnc(SCC(=O)NCCc2ccccc2)o1`, the inhibition is 84.2% (active) under setting [1] and 73.9% under setting [2].

As for `COC(=O)COc1ccc(-c2ccc(F)cc2)cc1C=O`, the inhibition is 39.2% (active) under setting [1] and 85.5% under setting [2].

For `C=CCc1cc(Cl)ccc1OCCCCn1ccnc1`, the inhibition was 100% (active) under setting [1] and 100% under setting [2].

With `Cc1ccc(Nc2nnc(SCC(=O)Nc3cccnc3Cl)s2)cc1C`, the inhibition under setting [1] was 3.89% (inactive) and the inhibition under setting [2] is -3.4%.

With `CCOC(=O)COc1ccc2c(=O)c(-c3ccccc3Cl)c(C)oc2c1C`, the inhibition by setting is: under setting [1], 41.3% (active); under setting [2], 87.5%.

Consider `Cc1sc2ncn(C(C)C(=O)OC3CCCCC3)c(=O)c2c1C` (configuration not stated), for which the inhibition is, setting by setting: under setting [1], 6.18% (inactive); under setting [2], 8.72%.

For `O=C(COc1ccc(C(=O)NCc2ccccc2)cc1)OC1CCCCC1`, the inhibition is 37.7% (active) under setting [1] and 52.9% under setting [2].

For `COc1ccc(Nc2cc(C)nc3c2ccc2ccccc23)cc1`, the inhibition is 18.8% (inactive) under setting [1] and 19.5% under setting [2].

Take `Cc1ccc(C)c(-c2cc(C(=O)Nc3nccs3)c3ccccc3n2)c1`: the inhibition was -0.261% (inactive) under setting [1] and -26.2% under setting [2].

On to `O=C(c1ccc(Cl)cc1)C1CCCN(Cc2cnn(-c3ccccc3)c2)C1` (configuration not stated), for which the inhibition by setting is: under setting [1], 1.81% (inactive); under setting [2], -16.6%.

With `O=C(Nc1ccc(-c2nc3ccccc3c(=O)o2)cc1)c1ccccc1I`, the inhibition reads like this: under setting [1], 78.1% (active); under setting [2], 85.2%.

On to `CCOC(=O)COc1ccc2c(=O)cc(-c3ccccc3)oc2c1`, for which the inhibition is, setting by setting: under setting [1], 89.6% (active); under setting [2], 95.3%.

With `Cc1cccc(OCc2nnc(SCC(=O)OC3CCCCC3)o2)c1`, the inhibition is 82.9% (active) under setting [1] and 94.9% under setting [2].

Consider `CSCCC(NC(=O)c1cc([N+](=O)[O-])cc([N+](=O)[O-])c1)c1nc2ccccc2[nH]1` (configuration not stated), for which the inhibition runs as follows: under setting [1], 51.9% (active); under setting [2], 71.3%.

For `O=C(OCc1nnc(-c2ccccc2)o1)c1cc(-c2cccs2)nc2ccccc12`, the inhibition is, setting by setting: under setting [1], 83.3% (active); under setting [2], 100%.

For `CC1CCCN(c2ccc([N+](=O)[O-])s2)C1` (configuration not stated), the inhibition by setting is: under setting [1], 97.6% (active); under setting [2], 99.3%.

As to `CCCCn1c(O)c(/C=C2\C=CC=N2)c(=O)[nH]c1=O`, the inhibition runs as follows: under setting [1], 58.2% (active); under setting [2], 89.6%.

In the case of `COc1c(N2C[C@@H]3CCCN[C@@H]3C2)c(F)cc2c(=O)c(C(=O)O)cn(C3CC3)c12`, the inhibition runs as follows: under setting [1], 101% (active); under setting [2], 100%.

Take `CCOC(=O)c1ccc(NC(=O)C=Cc2ccc([N+](=O)[O-])s2)cc1`: the inhibition under setting [1] is 52.9% (active) and the inhibition under setting [2] was 80.2%.

As to `CC1CCC(C(C)C)C(OC(=O)Cn2c(-c3ccc(F)cc3)[n+](C)c3ccccc32)C1` (configuration not stated), the inhibition runs as follows: under setting [1], 94.3% (active); under setting [2], 97.5%.

Regarding `CCN(CC)c1ccc(/C=C(/C#N)c2nc3ccccc3[nH]2)c(OC(C)C)c1`, the inhibition reads like this: under setting [1], 22.6% (active); under setting [2], 47%.

With `CC(C)Cc1cc(C(=O)Nc2c(F)cc(F)cc2Br)no1`, the inhibition by setting is: under setting [1], 22.3% (active); under setting [2], 57.6%.

Turning to `CC(C)(C)c1cnc(NC(=O)c2ccccc2O)s1`, the inhibition by setting is: under setting [1], 71.4% (active); under setting [2], 28.1%.

`CCOC(=O)C=CC(=O)Nc1sc2c(c1C(=O)OC)CCC2`: the inhibition by setting is: under setting [1], 10.6% (active); under setting [2], 29.7%.

For `Cc1ccc(C(C)C)c(OCCCCn2ccnc2)c1`, the inhibition is 98.9% (active) under setting [1] and 100% under setting [2].

Turning to `CCOC(=O)C(C)Sc1ncnc2c1nnn2Cc1ccc(F)cc1` (configuration not stated), the inhibition runs as follows: under setting [1], 2.2% (inactive); under setting [2], 19%.

On to `O=C(Nc1cccc(Cl)c1)c1cc(Br)ccc1Cl`, for which the inhibition runs as follows: under setting [1], 76.3% (active); under setting [2], 46.1%.

On to `O=C(CCSc1ccccc1)Nc1nnc(-c2ccc3c(c2)CCCC3)o1`, for which the inhibition was 20.9% (inactive) under setting [1] and 26.4% under setting [2].

As to `CC(C)(C)c1ccc(C(=O)N2N=C(c3ccccc3)CC2(O)C(F)(F)F)cc1` (configuration not stated), the inhibition is 2.12% (inactive) under setting [1] and -7.59% under setting [2].

Take `Clc1cc(Br)ccc1OCCCCn1ccnc1`: the inhibition is 99.4% (active) under setting [1] and 99.4% under setting [2].

For the compound `Cc1ccc(CSCC(=O)Nc2ccccc2)cc1`, the inhibition is, setting by setting: under setting [1], 3.53% (active); under setting [2], 35.4%.

For `CCOC(=O)c1sc(NC(=O)CCSc2ccccc2)cc1C`, the inhibition by setting is: under setting [1], 96.9% (active); under setting [2], 84.1%.

With `COC(=O)COc1cccc(NC(=O)COc2ccccc2)c1`, the inhibition runs as follows: under setting [1], 50% (active); under setting [2], 64.5%.

In the case of `O=c1c2cc(Cl)ccc2oc2nc3n(c(=O)c12)CCCS3`, the inhibition by setting is: under setting [1], 99.1% (active); under setting [2], 98.2%.

As to `CCc1ccccc1-n1c(=O)oc2ccc(Cl)cc2c1=O`, the inhibition was 101% (active) under setting [1] and 100% under setting [2].

For `FC(F)(F)c1ccccc1Nc1nc(-c2ccccn2)cs1`, the inhibition by setting is: under setting [1], 90.1% (active); under setting [2], 86.1%.

Regarding `COc1ccc(OC(C)C(=O)Nc2ccc(Cl)cc2C)cc1` (configuration not stated), the inhibition reads like this: under setting [1], 1.5% (inactive); under setting [2], -1.86%.

As to `COc1ccc(Cc2nnc(SCC(=O)NCCc3ccccc3)o2)cc1`, the inhibition is, setting by setting: under setting [1], 98% (active); under setting [2], 96.2%.

With `COc1ccc(-n2c(C)nc3sc4c(c3c2=O)CCCC4)cc1`, the inhibition was -4.71% (inactive) under setting [1] and -14.1% under setting [2].

In the case of `COC(=O)COc1cccc(NC(=O)c2cccc(C)c2)c1`, the inhibition is, setting by setting: under setting [1], 14.1% (active); under setting [2], 40.2%.

In the case of `O=C(Oc1ccc(Cl)cc1)c1ccc(N2CCOCC2)c([N+](=O)[O-])c1`, the inhibition under setting [1] was 4.2% (inactive) and the inhibition under setting [2] came to 24.6%.

`CC(C)OC(=O)COc1ccc2cc(-c3ccccc3)c(=O)oc2c1`: the inhibition is 61.1% (active) under setting [1] and 80.6% under setting [2].

On to `CCOC(=O)c1c(NC(=O)c2c(F)c(F)c(F)c(F)c2F)sc(C(=O)OC)c1C`, for which the inhibition by setting is: under setting [1], 99.4% (active); under setting [2], 97.6%.

In the case of `COc1ccccc1-c1c(C)oc2cc(OCC(=O)OCc3ccccc3)ccc2c1=O`, the inhibition runs as follows: under setting [1], 28.7% (active); under setting [2], 62.9%.

As for `O=C(CC12CC3CC(CC(C3)C1)C2)Nc1ccc(Br)cc1`, the inhibition was 50.7% (active) under setting [1] and 17.6% under setting [2].

Source of the values: PubChem BioAssay AID1259417 (TB Discovery Research, Infectious Disease Research Institute, 2018).
